target: EPHA8; test: pooled miR-30 sensor sort-seq; sequence = guide strand; settings: shRNA
Further: reference of the scale not given here.

| Sequence | sensor-assay potency score (higher = more potent) |
| --- | --- |
| TTTCCCGGTCTCCACCTCCATG | -1.71 |
| TACATCTTGGGTGTGTCCCGCT | -0.241 |
| TGCATCTTCTCCTCGTCCGAGT | -1.08 |
| TTTGAGGAACTGGCTTTCTTGT | -1.09 |
| TCTGATAGTGCATCTTCTCCTC | 0.0792 |
| TAGTACTTGATCTCATACTCCA | -0.186 |
| ATCGAGGACACTGACAATCTGG | -0.163 |
| TTGATCTCAGCATAGACGCGCC | -0.595 |
| TAGCCGGCACTGCACACGCATT | -1.71 |
| TAGCTGAGGTCACAGTGGCAGG | -1.64 |
| TCCATTCTGATAGTGCATCTTC | -0.518 |
| TGCATGATGGTGAACTGCCCGT | -1.1 |
| TCCAGAGTCACTGATGTCCCAT | -0.773 |
| ATTTTCTCGATGTGGATCCTAG | -0.272 |
| ATGAGCGTCAGGCAGATCCAGA | -1.66 |
| TTGTCCTTCTCGTAGTACTTGA | -0.781 |

target: EPHB3; test: as above; settings: shRNA

| Sequence | sensor-assay potency score (higher = more potent) |
| --- | --- |
| AACTGGTGTAGGTAGGATCGGA | -0.385 |
| TCACATTGGAGATCACACCTCG | 0.593 |
| TGAGGTTTCATTCACATTGGAG | -0.889 |
| TACTGCTGCAGCTTCTCCGTGT | 0.38 |
| TTCATCTGGCTGGTCACTGTGG | -0.423 |
| TACTTCATCTCGTAGTCCAGGA | -0.409 |
| TCACCAACTGTCGTGAAGGTTG | -0.896 |
| TTACACACCTGGTATGTGCGGA | 0.227 |
| TTGAGCTCCACGTAGACCCGCT | 0.189 |
| TATGACAGCACCAAGGGCGGGG | -0.054 |
| ATTGCGGATGAGCTTGTCCAGG | -1.31 |
| TTGTGGTCTCAAACTCGGCAGG | -1.08 |
| TTGTCATCACAGCGTGAGCAGG | -1.61 |
| TTGCTGTTGACAAGGATGTTGC | -0.897 |
| TTGTTCTGGCTTGACTCGCGCA | -0.743 |
| TAGTCCAGGATGACTCCGTTGG | -0.557 |
| ATGACAATTCCGTAGCTCCAGA | -1.32 |
| TCGTAGTCCAGGATGACTCCGT | -0.375 |
| TCTCCGTGTACTCCGAATCAGA | -1.2 |
| TAGCAGAAGTGAACTTCCGATA | -0.801 |
| TTGTACAGGAGGTCATCCCGGC | -0.315 |
| TTGCAGATGACATTGTACAGGA | -0.122 |
| TTGCAGTAGAGCTTGAGTGGCA | -0.145 |
